The source made the active and inactive calls. The rule behind the calls is not given here. Bounds are passed on as bounds.
Potency is the fitted concentration of half-maximal effect.

The experiment relates to HIV-1 nucleocapsid protein NCp7 (binding to TG oligonucleotide). Description: HIV Nucleocapsid (AID 346).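 Note: potency is for inhibitors that block NC binding and lower polarization.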 Conditions: HIV-1 NC / fluorescein-TGTGTGTG probe, fluorescence polarization. An outline of the steps: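 Reagents dispensed (10 nM TG4xF, 100 nM HIV-1 NC), plates spun, compounds pin-transferred, then incubated 1 hr at room temperature before FP imaging. Buffer: Hepes pH 7.5, 250mM NaCl, 1uM ZnCl2, 100 uM TCEP, 5 mM 2-mercaptoethanol.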
Regarding `O=C(c1ccco1)N1CCC2(CCCN(c3ccncc3)C2)CC1`, the Potency was > 20 µM (inactive).
The figure for `Cc1cnc(CNc2nc(-c3ccccc3C(F)(F)F)nc3ccccc23)cn1` is > 20 µM (inactive); for `COc1ccccc1CNc1ncnc2ccc(-c3ccc(N(C)C)cc3)cc12` it is > 20 µM (inactive); for `COc1ccc(-c2nc3cnc(N(C)C)nc3n(CCc3ccccc3)c2=O)cc1` it is > 4 µM (inactive).
The figure for `COCC(=O)N1CCC[C@@]2(CCN(Cc3nccs3)C2)C1` is > 20 µM (inactive); for `O=C(c1ccco1)N1CCC2(CCCN(c3cccc(-c4ccccc4)c3)C2)CC1` it is > 20 µM (inactive); for `COc1ccc(C(=O)N2CCC3(CCCN(c4ccc(-c5ccccc5)cc4)C3)CC2)cc1` it is > 20 µM (inactive).
The figure for `CN1CCN(c2ncc3nc(CCc4ccccc4)c(=O)n(Cc4cccs4)c3n2)CC1` is > 20 µM (inactive).
As to `COc1ccc(NC(=O)N2CC3(CCN(C(=O)c4ccc(OC)cc4)CC3)C2)cc1`, the Potency was > 20 µM (inactive).
The value for `COc1ccc(-c2nc3cnc(N(C)C)nc3n(C3CC3)c2=O)cc1` was > 20 µM (inactive); that for `COc1ccccc1-c1cncnc1NCCc1cnc[nH]1` was > 20 µM (inactive); that for `CS(=O)(=O)N1CCC2(CC1)CN(c1ccccc1)C2` was > 20 µM (inactive).
The value for `COCCNc1ncnc2ccc(-c3ccc(N(C)C)cc3)cc12` was > 20 µM (inactive); that for `O=C(c1cccc(F)c1)N1CCC2(CC1)CN(C(c1ccccc1)c1ccccc1)C2` was > 20 µM (inactive).
For `COCC(=O)N1CCC2(CCCN(c3ccccn3)C2)CC1`, the Potency was > 20 µM (inactive).
With `CN(C)c1ccnc(-c2ccccc2C(F)(F)F)n1`, the Potency was > 20 µM (inactive).
The figure for `CN1CCN(c2ncc3nc(-c4ccc(Cl)cc4)c(=O)n(CCC#N)c3n2)CC1` is > 20 µM (inactive).
As for `CNc1ccnc(-c2ccccc2OC)n1`, the Potency was > 20 µM (inactive).
The value for `CN1CC[C@@]2(CCCN(S(=O)(=O)c3ccccc3)C2)C1` was > 20 µM (inactive); that for `CN(C)Cc1ccccc1-c1cncnc1NCc1cccnc1` was > 20 µM (inactive).
The value for `O=c1c(-c2ccc(F)cc2)nc2cnc(N3CCNCC3)nc2n1C1CC1` was > 20 µM (inactive); that for `FC(F)(F)c1ccccc1-c1cc(N2CCNCC2)ncn1` was > 20 µM (inactive).
As for `N#Cc1cccc(NC(=O)N2CC[C@@]3(CCCN(S(=O)(=O)c4ccccc4)C3)C2)c1`, the Potency was > 20 µM (inactive).
The figure for `COCCn1c(=O)c(C)nc2cnc(Nc3ccccc3)nc21` is > 20 µM (inactive); for `Cc1nc2cncnc2n(Cc2ccccc2Cl)c1=O` it is > 20 µM (inactive); for `Cc1noc(C)c1-c1nccc(NCCN2CCOCC2)n1` it is > 20 µM (inactive).
`COCCn1c(=O)c(-c2cccc(C#N)c2)nc2cnc(Oc3ccccc3)nc21`: the Potency was > 20 µM (inactive).
The value for `CNc1ncnc2ccc(-c3ccccc3C#N)cc12` was > 20 µM (inactive); that for `O=S(=O)(c1ccccc1)N1CCC[C@@]2(CCN(Cc3ccccc3)C2)C1` was > 20 µM (inactive); that for `COc1cccc(-c2cncnc2NCc2ccccc2OC)c1` was > 20 µM (inactive).
Turning to `c1ccc(CNc2ncnc3ccc(-c4cccnc4)cc23)cc1`, the Potency was > 20 µM (inactive).
The value for `Cn1cccc1C(=O)N1CCC2(CCCN(C(=O)Nc3cccc(C#N)c3)C2)CC1` was > 20 µM (inactive).
The value for `CCNc1ncc2nc(-c3cccs3)c(=O)n(-c3ccc(OC)cc3)c2n1` was 4.09 µM (active); that for `c1csc(CNc2ccnc(-c3ccc4c(c3)OCO4)n2)c1` was > 20 µM (inactive); that for `N#Cc1cccc(-c2cncnc2NCc2cccs2)c1` was > 20 µM (inactive).
The value for `COc1ccc(-c2nc3cnc(N4CCN(C)CC4)nc3n(Cc3ccc(F)cc3)c2=O)cc1` was > 20 µM (inactive); that for `COc1ccc(C(=O)N2CCC3(CCCN(c4ncccn4)C3)CC2)cc1` was > 20 µM (inactive); that for `O=C(c1ccncc1)N1CCC[C@@]2(CCN(c3ccncc3)C2)C1` was > 20 µM (inactive).
As for `c1ccc2c(NC3CC3)nc(-c3ccoc3)nc2c1`, the Potency is > 20 µM (inactive).
For `Cc1noc(C)c1-c1ccc2ncnc(N3CCOCC3)c2c1`, the Potency is > 20 µM (inactive).

(Values after PubChem BioAssay (NCATS).)
